Laboratory results reported in PMC4081100, “A DNA-binding-site landscape and regulatory network analysis for NAC transcription factors in Arabidopsis thaliana”.

Legend:
Test in all cases: universal protein binding microarray (PBM); transcription factors of Arabidopsis thaliana; high values mean tight binding
[1] = molecular target: T1, GST-ANAC092(1-176) (Arabidopsis thaliana, UniProt Q9FKA0 1-176); details: protein: recombinant; tags: GST; chain copies: 2; dsDNA, one strand shown
T1 sequence: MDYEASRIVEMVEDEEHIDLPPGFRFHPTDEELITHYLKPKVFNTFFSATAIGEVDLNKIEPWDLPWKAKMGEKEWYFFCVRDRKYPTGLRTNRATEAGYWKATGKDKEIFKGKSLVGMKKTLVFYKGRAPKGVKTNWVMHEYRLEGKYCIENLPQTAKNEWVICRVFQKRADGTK
In short: (§1)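 GST-tagged NAC-domain, full-length or DNA-binding-domain proteins were induced in cells, with zinc acetate added for zinc-finger proteins. They were purified on glutathione–Sepharose 4B and quantified by A280 or anti-GST western blot. Each was applied at 200 to 500 nM final, in duplicate, to custom all-10-mer Agilent 4 × 180K arrays made double-stranded by primer extension, with gapped and ungapped 8-mers scored. Binding is the normalised enrichment score (E-score).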

[2] = molecular target: T2, GST-ANAC019 NAC domain (Arabidopsis thaliana, UniProt Q9C932 14-162); details: protein: recombinant; tags: GST; chain copies: 2; dsDNA, one strand shown
T2 sequence: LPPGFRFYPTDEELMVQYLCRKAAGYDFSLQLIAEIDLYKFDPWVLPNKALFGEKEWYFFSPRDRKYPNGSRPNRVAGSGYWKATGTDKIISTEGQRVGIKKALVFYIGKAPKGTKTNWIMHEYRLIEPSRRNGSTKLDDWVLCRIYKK
In short: as §1

[3] = molecular target: T3, GST-ANAC055(1-171) (Arabidopsis thaliana, UniProt Q9LDY8 1-171); details: protein: recombinant; tags: GST; chain copies: 2; dsDNA, one strand shown
T3 sequence: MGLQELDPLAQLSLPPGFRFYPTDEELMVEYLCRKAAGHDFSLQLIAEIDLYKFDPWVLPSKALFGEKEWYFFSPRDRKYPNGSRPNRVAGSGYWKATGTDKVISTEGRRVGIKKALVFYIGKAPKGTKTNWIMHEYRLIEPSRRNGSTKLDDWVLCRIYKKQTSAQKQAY
In short: as §1

[4] = molecular target: T4, GST-ATAF1 NAC domain (Arabidopsis thaliana, UniProt Q39013 7-158); details: protein: recombinant; tags: GST; chain copies: 2; dsDNA, one strand shown
T4 sequence: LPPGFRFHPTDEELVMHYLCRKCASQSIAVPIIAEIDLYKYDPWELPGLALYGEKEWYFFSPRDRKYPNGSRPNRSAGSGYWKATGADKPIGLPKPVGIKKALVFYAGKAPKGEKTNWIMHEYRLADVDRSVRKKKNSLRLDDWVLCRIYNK
In short: as §1

[5] = molecular target: T5, GST-ANAC092(1-285) full length (Arabidopsis thaliana, UniProt Q9FKA0 1-285); details: protein: recombinant; tags: GST; chain copies: 2; dsDNA, one strand shown
T5 sequence: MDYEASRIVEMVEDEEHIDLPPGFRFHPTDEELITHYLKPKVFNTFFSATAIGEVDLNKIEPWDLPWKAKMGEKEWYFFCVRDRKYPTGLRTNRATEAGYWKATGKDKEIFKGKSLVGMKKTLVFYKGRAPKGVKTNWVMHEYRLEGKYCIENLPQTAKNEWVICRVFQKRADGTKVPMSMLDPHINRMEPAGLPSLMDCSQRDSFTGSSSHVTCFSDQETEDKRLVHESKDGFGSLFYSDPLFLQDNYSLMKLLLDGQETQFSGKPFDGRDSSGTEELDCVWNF
In short: as §1

[6] = molecular target: T6, GST-SND1(1-203) (Arabidopsis thaliana, UniProt Q9LPI7 1-203); details: protein: recombinant; tags: GST; chain copies: 2; dsDNA, one strand shown
T6 sequence: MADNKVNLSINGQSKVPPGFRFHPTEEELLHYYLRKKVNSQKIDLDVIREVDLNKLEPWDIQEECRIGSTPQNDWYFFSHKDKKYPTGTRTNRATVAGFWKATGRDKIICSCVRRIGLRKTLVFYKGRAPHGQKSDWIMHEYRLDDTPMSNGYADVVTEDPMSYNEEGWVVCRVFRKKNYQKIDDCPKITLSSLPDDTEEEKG
In short: as §1

[7] = molecular target: T7, GST-VND3 NAC domain (Arabidopsis thaliana, UniProt Q9FH59 12-162); details: protein: recombinant; tags: GST; chain copies: 2; dsDNA, one strand shown
T7 sequence: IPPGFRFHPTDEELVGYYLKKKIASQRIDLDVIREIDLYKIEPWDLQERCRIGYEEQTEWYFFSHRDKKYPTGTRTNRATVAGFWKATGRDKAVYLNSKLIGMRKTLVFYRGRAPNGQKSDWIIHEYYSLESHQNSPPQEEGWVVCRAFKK
In short: as §1

[8] = molecular target: GST-NTL6(1-168) (Arabidopsis thaliana, UniProt Q9SCK6 1-168); details: protein: recombinant; tags: GST; chain copies: 2; dsDNA, one strand shown
Chain of GST-NTL6(1-168) (Q9SCK6 1-168): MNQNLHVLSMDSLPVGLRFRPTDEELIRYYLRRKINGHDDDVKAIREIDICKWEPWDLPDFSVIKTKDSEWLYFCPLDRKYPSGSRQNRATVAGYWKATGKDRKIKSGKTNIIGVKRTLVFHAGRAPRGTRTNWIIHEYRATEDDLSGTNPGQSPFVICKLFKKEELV
In short: as §1

[9] = molecular target: T8, GST-NST2(1-184) (Arabidopsis thaliana, UniProt Q9M274 1-184); details: protein: recombinant; tags: GST; chain copies: 2; dsDNA, one strand shown
T8 sequence: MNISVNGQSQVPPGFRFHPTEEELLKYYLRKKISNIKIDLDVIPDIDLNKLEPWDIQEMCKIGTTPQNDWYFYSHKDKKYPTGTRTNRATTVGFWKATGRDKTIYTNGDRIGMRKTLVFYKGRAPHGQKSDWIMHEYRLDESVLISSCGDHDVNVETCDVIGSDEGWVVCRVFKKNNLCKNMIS
In short: as §1

[10] = molecular target: T9, GST-NTL8 NAC domain (Arabidopsis thaliana, UniProt Q9XIN7 14-156); details: protein: recombinant; tags: GST; chain copies: 2; dsDNA, one strand shown
T9 sequence: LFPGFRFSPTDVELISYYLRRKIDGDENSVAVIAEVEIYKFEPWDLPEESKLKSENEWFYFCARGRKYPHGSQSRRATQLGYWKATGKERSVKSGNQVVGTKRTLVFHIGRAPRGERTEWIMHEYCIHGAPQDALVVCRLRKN
In short: as §1

[11] = molecular target: T10, GST-VND7 NAC domain (Arabidopsis thaliana, UniProt Q9C8W9 9-158); details: protein: recombinant; tags: GST; chain copies: 2; dsDNA, one strand shown
T10 sequence: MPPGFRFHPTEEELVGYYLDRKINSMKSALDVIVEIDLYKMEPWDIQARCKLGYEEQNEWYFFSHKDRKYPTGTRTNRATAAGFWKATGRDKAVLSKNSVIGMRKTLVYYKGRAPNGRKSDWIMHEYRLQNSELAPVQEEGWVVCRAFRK
In short: as §1

[12] = molecular target: GST-WRKY1(266-371) (Arabidopsis thaliana, UniProt Q9SI37 266-371); details: protein: recombinant; tags: GST; dsDNA, one strand shown
Chain of GST-WRKY1(266-371) (Q9SI37 266-371): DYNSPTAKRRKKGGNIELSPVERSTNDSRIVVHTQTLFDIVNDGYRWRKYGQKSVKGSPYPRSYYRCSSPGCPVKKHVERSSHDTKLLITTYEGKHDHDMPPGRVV
In short: as §1

[13] = molecular target: T11, GST-NAP(1-166) (Arabidopsis thaliana, UniProt O49255 1-166); details: protein: recombinant; tags: GST; chain copies: 2; dsDNA, one strand shown
T11 sequence: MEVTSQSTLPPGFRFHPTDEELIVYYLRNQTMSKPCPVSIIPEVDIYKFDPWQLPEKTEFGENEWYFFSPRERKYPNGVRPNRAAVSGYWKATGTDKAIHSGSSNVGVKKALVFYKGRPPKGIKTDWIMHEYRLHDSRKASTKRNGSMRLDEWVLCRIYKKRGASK
In short: as §1

Sequence	binding signal [1] [E-score]	binding signal [2] [E-score]	binding signal [3] [E-score]	binding signal [4] [E-score]	binding signal [5] [E-score]	binding signal [6] [E-score]	binding signal [7] [E-score]	binding signal [8] [E-score]	binding signal [9] [E-score]	binding signal [10] [E-score]	binding signal [11] [E-score]	binding signal [12] [E-score]	binding signal [13] [E-score]
ACACGCCT	0.319	0.189	0.173	0.212	0.411	0.0623	0.0938	–	–	–	–	–	–
CGAAGCAA	0.243	–	–	–	0.271	0.427	–	0.325	0.208	0.339	0.169	–	–
TGACCGAA	–	–	–	–	–	0.0502	–	–	–	–	–	0.459	–
ACGCCATG	0.336	–	–	–	0.404	0.222	–	–	0.128	–	0.0848	–	0.154
TCGCGTAA	0.283	–	0.0885	0.141	0.385	0.459	–	0.0668	0.259	–	0.14	–	–
CCACGCCA	0.372	0.0852	0.0687	0.145	0.415	0.141	–	–	0.0528	–	0.102	–	0.0773
AGGGGAAA	0.191	0.112	–	–	0.0577	0.0998	–	0.14	–	0.412	0.132	–	0.101
CCCCACCC	0.209	0.177	0.0515	0.234	0.278	0.272	–	0.274	0.182	0.277	0.171	–	–
CTTTCCTC	0.0932	0.0599	0.0748	–	–	0.147	–	0.104	–	0.453	0.0728	–	–
CTAGCGTA	0.262	–	0.0674	–	0.398	0.45	–	–	0.168	–	0.118	–	0.0722
GAAGAAAC	0.203	0.123	0.168	0.194	0.0911	0.126	–	0.295	0.197	0.423	0.0868	–	–
CGTAGACC	–	–	–	–	–	0.0522	–	–	–	–	–	0.434	–
CTTGCTTC	0.288	0.0507	–	–	0.368	0.403	–	0.295	0.204	0.303	0.0829	–	–
CCAAGTCA	–	–	–	–	–	0.0686	–	–	–	–	–	0.426	–
GCGTCAAA	–	–	–	–	0.0819	0.0924	–	–	0.052	0.0775	0.0799	0.409	–
CACGCTAA	0.453	0.226	–	–	0.471	0.415	–	0.0834	0.224	–	0.112	–	–
ACGCTATC	0.43	0.106	–	0.0721	0.454	0.431	–	–	0.303	–	0.0789	–	0.104
AGGAAAGC	0.23	0.214	0.119	0.124	0.0813	0.188	–	0.253	0.0888	0.436	0.177	–	0.0763
GAGGGTAA	0.0757	–	0.0669	0.123	0.109	0.108	–	0.17	0.173	0.474	0.079	–	–
